Source: PubChem BioAssay
For some assays here: Measured potencies and affinities stand elsewhere. The source made the active and inactive calls. Unless noted, how the calls were made is not given here.

Legend:
[1] = antimalarial activity against Dd2 strain (AID 2302;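 active means growth inhibition above 50% at the single 2 µM test dose, taken to imply half-maximal potency below 2 µM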;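 further: 0% = DMSO untreated growth and 100% = chloroquine plus artemisinin killed control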); conditions: P. falciparum Dd2 in RBCs, LDH growth readout, 72 h; at 2 µM; stronger effect = higher value
[2] = HepG2 cytotoxicity, primary screen, cytotoxicity control for P. falciparum antimalarial project, cell-based, ATP luminescence (AID 2303;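 active means inhibition above 50%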;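 further: 0% = DMSO wells and 100% = digitonin-killed cells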); conditions: HepG2 viability, 24-48 h, at 10 µM, stronger effect = higher value
[3] = target: L-lactate dehydrogenase (Plasmodium falciparum (isolate CDC / Honduras)) (UniProt Q27743); test: PfLDH activity inhibition – cell lysate, 3D7 strain, counter-screen for P. falciparum growth inhibition project (AID 2304);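 further: 0% = vehicle and 100% = reference inhibitor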; conditions: P. falciparum 3D7 crude extract, LDH APAD/NBT absorbance; at 2 µM; stronger effect = higher value
[4] = inhibition of 3D7 malaria parasite growth – strain 3D7 (AID 2306);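 further: 0% = DMSO wells and 100% = chloroquine plus artemisinin control wells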; conditions: P. falciparum 3D7 erythrocytic growth, LDH absorbance, 72 h; at 2 µM; stronger effect = higher value
[5] = target: Calcium-dependent protein kinase 1 (Plasmodium falciparum (isolate 3D7)) (UniProt P62344); test: PfCDPK1 kinase inhibitors, biochemical, TCAMS library (AID 1159585; cut-off not given, nearly all actives have IC50 up to about 0.98 µM;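 further: inhibitors leave more ATP so luminescence rises with inhibition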); conditions: recombinant PfCDPK1, Kinase-Glo ATP depletion luminescence
[6] = target: Plasmodium falciparum protein kinase 6 (PK6, PF3D7_1337100) (UniProt Q8IDW1); test: PfPK6 kinase inhibitors, biochemical, TCAMS library (AID 1159586); conditions: recombinant PfPK6, Kinase-Glo ATP depletion luminescence
[7] = target: Protein kinase 7 (PK7), Plasmodium falciparum 3D7 (PF3D7_0213400) (UniProt Q7YTF7); test: inhibition of Plasmodium PK7 catalytic activity – biochemical, TCAMS antimalarial set, Kinase-Glo luminescence (AID 1159587); conditions: recombinant PfPK7, Kinase-Glo ATP depletion luminescence
[8] = target: Calcium-dependent protein kinase 4 (Plasmodium falciparum (isolate 3D7)) (UniProt Q8IBS5); test: PfCDPK4 kinase inhibitors, biochemical, TCAMS library (AID 1159588; cut-off not given, nearly all actives have IC50 up to about 0.91 µM); conditions: recombinant PfCDPK4, Kinase-Glo ATP depletion luminescence
Chain of Calcium-dependent protein kinase 4 (Plasmodium falciparum (isolate 3D7)) (Q8IBS5 whole entry, looked up): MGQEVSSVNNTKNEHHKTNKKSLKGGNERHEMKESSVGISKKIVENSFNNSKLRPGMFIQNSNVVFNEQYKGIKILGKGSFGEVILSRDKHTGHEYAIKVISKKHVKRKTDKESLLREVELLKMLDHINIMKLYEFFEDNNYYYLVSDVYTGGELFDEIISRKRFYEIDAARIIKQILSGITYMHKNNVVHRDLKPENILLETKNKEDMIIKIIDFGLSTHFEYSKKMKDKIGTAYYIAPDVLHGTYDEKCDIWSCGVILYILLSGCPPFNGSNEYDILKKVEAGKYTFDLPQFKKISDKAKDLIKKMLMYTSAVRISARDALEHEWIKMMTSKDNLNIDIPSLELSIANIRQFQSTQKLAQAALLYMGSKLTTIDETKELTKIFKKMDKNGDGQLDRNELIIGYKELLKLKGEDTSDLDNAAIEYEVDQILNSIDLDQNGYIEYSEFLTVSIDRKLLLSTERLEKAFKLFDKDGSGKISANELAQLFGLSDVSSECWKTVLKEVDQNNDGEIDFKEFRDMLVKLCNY

Chain of Protein kinase 7 (PK7), Plasmodium falciparum 3D7 (PF3D7_0213400) (Q7YTF7 1-343): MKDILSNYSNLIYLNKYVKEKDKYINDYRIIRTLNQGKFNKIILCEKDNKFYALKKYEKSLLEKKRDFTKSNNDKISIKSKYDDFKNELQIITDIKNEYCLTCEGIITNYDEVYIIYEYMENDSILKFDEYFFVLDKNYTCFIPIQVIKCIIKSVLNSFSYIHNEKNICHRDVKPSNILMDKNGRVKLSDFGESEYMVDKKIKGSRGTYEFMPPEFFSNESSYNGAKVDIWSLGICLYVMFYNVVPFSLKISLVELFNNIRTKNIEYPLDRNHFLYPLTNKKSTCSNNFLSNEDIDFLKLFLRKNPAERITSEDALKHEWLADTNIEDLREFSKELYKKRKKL
Chain of L-lactate dehydrogenase (Plasmodium falciparum (isolate CDC / Honduras)) (Q27743 whole entry, looked up): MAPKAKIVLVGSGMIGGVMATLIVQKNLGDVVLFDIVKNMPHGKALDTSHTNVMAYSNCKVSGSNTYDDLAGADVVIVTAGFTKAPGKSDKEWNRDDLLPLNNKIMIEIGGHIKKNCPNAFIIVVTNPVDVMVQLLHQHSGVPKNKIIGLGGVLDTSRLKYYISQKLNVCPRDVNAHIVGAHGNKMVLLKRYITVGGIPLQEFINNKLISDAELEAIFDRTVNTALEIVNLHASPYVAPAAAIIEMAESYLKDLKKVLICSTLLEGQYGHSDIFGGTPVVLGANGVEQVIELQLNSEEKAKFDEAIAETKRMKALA
Chain of Calcium-dependent protein kinase 1 (Plasmodium falciparum (isolate 3D7)) (P62344 whole entry, looked up): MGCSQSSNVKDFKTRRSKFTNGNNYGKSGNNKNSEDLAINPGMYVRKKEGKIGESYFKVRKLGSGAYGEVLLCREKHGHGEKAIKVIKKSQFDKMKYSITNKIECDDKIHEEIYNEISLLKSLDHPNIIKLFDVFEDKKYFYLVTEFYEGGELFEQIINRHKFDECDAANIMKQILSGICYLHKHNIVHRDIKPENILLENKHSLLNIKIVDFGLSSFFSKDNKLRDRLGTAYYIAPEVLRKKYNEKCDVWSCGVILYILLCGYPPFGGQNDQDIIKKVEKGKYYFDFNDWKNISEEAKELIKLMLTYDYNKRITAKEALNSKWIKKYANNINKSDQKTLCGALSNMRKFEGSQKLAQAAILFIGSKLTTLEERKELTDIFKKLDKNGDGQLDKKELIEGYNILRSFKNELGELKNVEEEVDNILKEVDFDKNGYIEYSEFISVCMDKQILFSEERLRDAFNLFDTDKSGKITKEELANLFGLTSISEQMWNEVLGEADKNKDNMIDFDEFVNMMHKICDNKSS
Chain of Plasmodium falciparum protein kinase 6 (PK6, PF3D7_1337100) (Q8IDW1 1-305): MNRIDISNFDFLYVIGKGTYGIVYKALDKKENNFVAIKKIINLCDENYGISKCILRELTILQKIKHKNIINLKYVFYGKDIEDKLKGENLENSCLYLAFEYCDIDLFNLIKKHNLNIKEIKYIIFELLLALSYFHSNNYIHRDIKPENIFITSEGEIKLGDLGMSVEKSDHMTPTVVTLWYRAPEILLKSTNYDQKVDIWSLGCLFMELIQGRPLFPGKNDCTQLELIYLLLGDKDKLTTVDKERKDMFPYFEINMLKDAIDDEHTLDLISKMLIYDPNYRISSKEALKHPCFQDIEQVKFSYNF

O=C(Nc1ccc(-c2cccc(-c3nc4ccccc4[nH]3)c2)cc1)Nc1ccc2c(c1)OCO2
active: growth inhibition [1] 65% | inhibition [2] 55% | growth inhibition [4] 102%
inactive: inhibition [3] 0% | outcome [5] | outcome [6] | outcome [7] | outcome [8]

CCN(CCCN1CCCCC1)c1nc(C)cc(Nc2ccc(Cl)cc2)n1
active: growth inhibition [1] 92% | growth inhibition [4] 98%
inactive: inhibition [2] 30% | inhibition [3] 3% | outcome [5] | outcome [6] | outcome [7] | outcome [8]

CC[C@H](C)CNC(=O)c1cncc(-c2ccc(CNCC3CNCCCO3)cc2)c1 (some centres not stated)
inactive: growth inhibition [1] -2% | inhibition [2] -5% | inhibition [3] -1% | outcome [5] | outcome [6] | outcome [7] | outcome [8]
active: growth inhibition [4] 100%

CCC(=Cc1cccc([N+](=O)[O-])c1)C(=O)NCC1CCN(c2nc(N)c3cc(OC)c(OC)cc3n2)CC1
inactive: inhibition [2] 25% | inhibition [3] 6% | outcome [5] | outcome [6] | outcome [7] | outcome [8]
active: growth inhibition [1] 62% | growth inhibition [4] 101%

Cc1cccc2[nH]c(-c3cccc(-c4ccc(NC(=O)COc5ccccc5C(N)=O)cc4)c3)nc12
inactive: growth inhibition [1] 47% | inhibition [2] 18% | inhibition [3] -8% | outcome [5] | outcome [6] | outcome [7] | outcome [8]
active: growth inhibition [4] 101%

Cc1noc(-c2ccc3c(c2)CCN(CCC2CCC(NC(=O)/C=C/c4cccc(Cl)c4)CC2)CC3)n1 (configuration not stated)
active: growth inhibition [4] 86%
inactive: growth inhibition [1] 24% | inhibition [2] 37% | inhibition [3] 4% | outcome [5] | outcome [6] | outcome [7] | outcome [8]

CCN1CCN(CCCNc2c3ccc(Cl)cc3nc3ccc(OC)cc23)CC1
active: growth inhibition [1] 100% | growth inhibition [4] 97%
inactive: inhibition [2] 34% | inhibition [3] -5% | outcome [5] | outcome [6] | outcome [7] | outcome [8]

O=C(NCC1CCN(CCN2CCC(c3cn(CCO)c4ccccc34)CC2)CC1)c1ccc(-c2ccc(C(F)(F)F)cc2)cc1
active: growth inhibition [1] 100% | inhibition [2] 100% | growth inhibition [4] 101%
inactive: inhibition [3] 0% | outcome [5] | outcome [6] | outcome [7] | outcome [8]

COc1ccc(NC(=O)[C@H](CC(C)C)Nc2cc(C)nc(NCC3CCCCC3)n2)cc1
active: growth inhibition [1] 92% | growth inhibition [4] 101%
inactive: inhibition [2] 7% | inhibition [3] 2% | outcome [5] | outcome [6] | outcome [7] | outcome [8]

CCS(=O)(=O)Nc1ccc2[nH]cc(C3CCN(CCC4CCN(C(=O)/C=C/c5ccc(Cl)c(Cl)c5)CC4)CC3)c2c1
inactive: inhibition [2] 34% | inhibition [3] -2% | outcome [5] | outcome [6] | outcome [7] | outcome [8]
active: growth inhibition [1] 94% | growth inhibition [4] 99%

CNCCCn1c(N(C)C)nc2cc(-n3cnc4cc(-c5ccc(Cl)cc5)sc4c3=O)ccc21
active: growth inhibition [4] 86%
inactive: growth inhibition [1] 27% | inhibition [2] 39% | inhibition [3] 1% | outcome [5] | outcome [6] | outcome [7] | outcome [8]

COc1ccc2nccc([C@@H](O)CN3CCC(NC(=O)C(c4cc5ccccc5s4)N4CCN(c5ccccc5OC)CC4)CC3)c2c1 (some centres not stated)
inactive: inhibition [2] 21% | inhibition [3] -2% | outcome [5] | outcome [6] | outcome [7] | outcome [8]
active: growth inhibition [1] 88% | growth inhibition [4] 100%

CCCC(C)n1ccc2c3c(N)nc(N)nc3ccc21 (configuration not stated)
inactive: inhibition [3] -2% | outcome [5] | outcome [6] | outcome [7] | outcome [8]
active: growth inhibition [1] 91% | inhibition [2] 70% | growth inhibition [4] 94%

COc1cccc(CN(C(=O)Nc2ccccc2F)[C@H]2C[C@H]3C(=O)Nc4cc(F)ccc4C(=O)N3C2)c1
inactive: inhibition [2] -7% | inhibition [3] 3% | outcome [5] | outcome [6] | outcome [7] | outcome [8]
active: growth inhibition [1] 75% | growth inhibition [4] 93%

CCCCN(CCCC)CCOc1cc2c(cc1OC)CCN2C(=O)/C=C/c1ccccc1Cl
inactive: growth inhibition [1] 31% | inhibition [2] 13% | inhibition [3] 0% | outcome [5] | outcome [6] | outcome [7] | outcome [8]
active: growth inhibition [4] 87%

COc1cccc(C(=O)N2CCOC(CCN3CCC(c4ccccc4)CC3)(c3ccc(Cl)c(Cl)c3)C2)c1 (configuration not stated)
active: growth inhibition [1] 63% | growth inhibition [4] 87%
inactive: inhibition [2] 38% | inhibition [3] -2% | outcome [5] | outcome [6] | outcome [7] | outcome [8]

COc1cc2nc(N3CCC(CNC(=O)c4ccc(-c5ccc(C(=O)N(C)C)cc5O)cc4)CC3)nc(N)c2cc1OC
active: growth inhibition [1] 90% | growth inhibition [4] 101%
inactive: inhibition [2] 2% | inhibition [3] 3% | outcome [5] | outcome [6] | outcome [7] | outcome [8]

O=C(c1ccc(Cl)c(Cl)c1)N1CCc2c([nH]c3ccccc23)C1CN1CCCC1 (configuration not stated)
active: inhibition [2] 83% | growth inhibition [4] 94%
inactive: growth inhibition [1] 16% | inhibition [3] 2% | outcome [5] | outcome [6] | outcome [7] | outcome [8]

COc1ccccc1CN1CCC(CNC(=O)c2cc(-c3ccc(N(C)C)cc3)cs2)C1 (configuration not stated)
active: growth inhibition [4] 82%
inactive: growth inhibition [1] 16% | inhibition [2] 17% | inhibition [3] -5% | outcome [5] | outcome [6] | outcome [7] | outcome [8]
